# Publication PMC11062922 (Nature Chemical Biology, 2023)
# Like-named read-outs stand apart in the source and are kept apart here.
# Experiments:
# Set-up in all cases: species or system human, MV4-11 + K-562 + COLO205 + SK-N-BE2 + OVCAR-8
# NQO2 = conditions: read-out: apparent Kd, n = 1
# PDXK = conditions: read-out: apparent Kd, n = 1
# MAP2K1 = conditions: read-out: apparent Kd, n = 1
# ADCK3 = conditions: read-out: apparent Kd, n = 1
# EPHB1 = conditions: read-out: apparent Kd; compound concentrations:100 nM and 1000 nM (sheet 'Samples'); n = 1
# PIK3CD = conditions: read-out: apparent Kd, n = 1
# MAP2K2 = conditions: read-out: apparent Kd, n = 1
# NQO1 = conditions: read-out: apparent Kd, n = 1
# NLK = conditions: read-out: apparent Kd, n = 1
# MAPKAPK2 = conditions: read-out: apparent Kd; compound concentrations:100 nM and 1000 nM (sheet 'Samples'); n = 1
# MAP4K5 = conditions: read-out: apparent Kd; compound concentrations:100 nM and 1000 nM (sheet 'Samples'); n = 1
# EPHB2 = conditions: read-out: apparent Kd; compound concentrations: 100 nM and 1000 nM (sheet 'Samples'), CATDS: 3.4039918374270103E-2; n = 1
# CSNK1A1 = conditions: read-out: apparent Kd; compound concentrations:100 nM and 1000 nM (sheet 'Samples'); n = 1
# CSNK1D = conditions: read-out: apparent Kd, n = 1
# PDGFRB = conditions: read-out: apparent Kd, n = 1
# [1] = compound concentrations:100 nM and 1000 nM (sheet 'Samples')
structure (smiles),measurement,setting,value
Cn1cc(C2=C(c3cccc([N+](=O)[O-])c3)C(=O)NC2=O)c2ccccc21 [RO0317474-000],potency estimated from few doses,"NQO2; compound concentrations: 100 nM and 1000 nM (sheet 'Samples'), CATDS: 0.12983117909003999",1960 nM
same,potency estimated from few doses,"PDXK; compound concentrations: 100 nM and 1000 nM (sheet 'Samples'), CATDS: 0.221818886522231",628 nM
COc1cc(N2CCN(C(C)C)CC2)ccc1Nc1nc(Nc2cccc(F)c2C(=O)O)c2cc[nH]c2n1 [GSK1819799A],potency estimated from few doses,"MAP2K1; compound concentrations: 100 nM and 1000 nM (sheet 'Samples'), CATDS: 4.3561445001152499E-2",1870 nM
Cn1cc(C2=C(c3cn(CCCN/C(N)=N/[N+](=O)[O-])c4ccccc34)C(=O)NC2=O)c2ccccc21 [RO0318161-000],potency estimated from few doses,"PDXK; compound concentrations: 100 nM and 1000 nM (sheet 'Samples'), CATDS: 0.37249947882966999",866 nM
NC(=O)c1cccnc1COc1cc(-c2ccc(N3CCOCC3)nc2)cc2ncccc12 [BI01125081],potency estimated from few doses,ADCK3; [1],257 nM
same,potency estimated from few doses,EPHB1,738 nM
same,potency estimated from few doses,PDXK; [1],1680 nM
same,potency estimated from few doses,PIK3CD; [1],126 nM
CC(=O)Nc1ccc2c(C3=C(c4cn(C)c5ccccc45)C(=O)NC3=O)cn(C)c2c1 [RO0317596-000],potency estimated from few doses,"NQO2; compound concentrations: 100 nM and 1000 nM (sheet 'Samples'), CATDS: 0.111698981376187",1590 nM
same,potency estimated from few doses,"PDXK; compound concentrations: 100 nM and 1000 nM (sheet 'Samples'), CATDS: 0.18147743783192199",554 nM
Fc1cccc(COc2ccc(Nc3ncncc3C#Cc3ccccc3)cc2Cl)c1 [GW651576X],potency estimated from few doses,"MAP2K1; compound concentrations: 100 nM and 1000 nM (sheet 'Samples'), CATDS: 4.57330679966748E-2",2200 nM
same,potency estimated from few doses,"MAP2K2; compound concentrations: 100 nM and 1000 nM (sheet 'Samples'), CATDS: 5.7439305981691703E-2",1350 nM
same,potency estimated from few doses,"NQO1; compound concentrations: 100 nM and 1000 nM (sheet 'Samples'), CATDS: 4.6647451225595299E-2",2090 nM
COc1cc(F)c(F)c(F)c1C(=O)c1cnc(NC2CCN(S(C)(=O)=O)CC2)nc1N [RO4600703-000],potency estimated from few doses,NQO2; [1],426 nM
same,potency estimated from few doses,PDXK; [1],501 nM
COc1ccc(C2=C(Nc3cccc(O)c3)C(=O)NC2=O)cc1 [SB-390766],potency estimated from few doses,NLK; [1],2210 nM
COc1ccc(Nc2nccc(N3CCC(NC(=O)Nc4cccc(OC)c4)C3)n2)cc1 (stereo not shown) [GSK1379742A],potency estimated from few doses,"MAP2K1; compound concentrations: 100 nM and 1000 nM (sheet 'Samples'), CATDS: 0.105548477944527",2400 nM
same,potency estimated from few doses,"MAP2K2; compound concentrations: 100 nM and 1000 nM (sheet 'Samples'), CATDS: 0.114470387989454",1980 nM
same,potency estimated from few doses,"NQO1; compound concentrations: 100 nM and 1000 nM (sheet 'Samples'), CATDS: 0.15295412535869199",1120 nM
Nc1c(C(=O)c2ccccc2)cnn1-c1ccc(F)cc1 [RO1151246-000],potency estimated from few doses,MAP2K1; [1],1470 nM
same,potency estimated from few doses,MAP2K2; [1],1540 nM
same,potency estimated from few doses,MAPKAPK2,665 nM
COc1cc2ncn(-c3cc(O[C@H](C)c4ccccc4Cl)c(C(N)=O)s3)c2cc1OC [GSK237701A],potency estimated from few doses,MAP4K5,1160 nM
COc1ccc(C2=C(c3cn(C)c4ccccc34)C(=O)NC2=O)cc1OC [RO3206363-000],potency estimated from few doses,EPHB2,1430 nM
same,potency estimated from few doses,"NQO2; compound concentrations: 100 nM and 1000 nM (sheet 'Samples'), CATDS: 4.2100406306544602E-2",722 nM
same,potency estimated from few doses,"PIK3CD; compound concentrations: 100 nM and 1000 nM (sheet 'Samples'), CATDS: 0.47573299908292999",9.3 nM
Cn1cc(C2=C(c3ccccc3[N+](=O)[O-])C(=O)NC2=O)c2ccccc21 [RO0317753-000],potency estimated from few doses,"NQO2; compound concentrations: 100 nM and 1000 nM (sheet 'Samples'), CATDS: 7.9210826703434503E-2",1280 nM
same,potency estimated from few doses,"PDXK; compound concentrations: 100 nM and 1000 nM (sheet 'Samples'), CATDS: 8.6520417055061499E-2",907 nM
Cl.Fc1cccc(COc2ccc(Nc3ncnc4cc(-c5ccc[nH]5)sc34)cc2Cl)c1 [GW693881A],potency estimated from few doses,"NQO2; compound concentrations: 100 nM and 1000 nM (sheet 'Samples'), CATDS: 0.24245202120631801",560 nM
Fc1ccc(-c2ncn(C3CCNCC3)c2-c2ccnc(Oc3ccc4c(c3)OCO4)n2)cc1 [SB-250715],potency estimated from few doses,CSNK1A1,1300 nM
same,potency estimated from few doses,CSNK1D; [1],271 nM
same,potency estimated from few doses,MAP2K1; [1],1050 nM
same,potency estimated from few doses,MAP2K2; [1],1560 nM
same,potency estimated from few doses,MAPKAPK2,4.25 nM
same,potency estimated from few doses,NQO1; [1],1700 nM
CCS(=O)(=O)c1ccc(OC)c(Nc2ncc(-c3cccc(F)c3)o2)c1 [GW621970X_KCGS],potency estimated from few doses,PDGFRB; [1],1960 nM
O=C1NC(=O)C(c2cccc(Cl)c2)=C1Nc1ccc(O)c(Cl)c1 [SB-409514],potency estimated from few doses,"PDGFRB; compound concentrations: 100 nM and 1000 nM (sheet 'Samples'), CATDS: 0.33776588797305401",1280 nM
Cc1[nH]nc2c1N=C(c1ccccc1Cl)c1cc([N+](=O)[O-])ccc1N2 [RO0274406-000],potency estimated from few doses,"PDXK; compound concentrations: 100 nM and 1000 nM (sheet 'Samples'), CATDS: 8.1891234484878103E-2",832 nM
Cn1cc(C2=C(c3cn(CCCCCO)c4ccccc34)C(=O)NC2=O)c2ccccc21 [RO0318053-000],potency estimated from few doses,"NQO2; compound concentrations: 100 nM and 1000 nM (sheet 'Samples'), CATDS: 9.2585577918862794E-2",959 nM
same,potency estimated from few doses,"PDXK; compound concentrations: 100 nM and 1000 nM (sheet 'Samples'), CATDS: 0.25573485461169798",60.4 nM
COc1cccc(C2=C(c3cn(C)c4c(C)cccc34)C(=O)NC2=O)c1 [RO3301012-000],potency estimated from few doses,"NQO1; compound concentrations: 100 nM and 1000 nM (sheet 'Samples'), CATDS: 0.106114123885474",1550 nM
same,potency estimated from few doses,"PDXK; compound concentrations: 100 nM and 1000 nM (sheet 'Samples'), CATDS: 9.7216683357623401E-2",2000 nM
COc1ccc(-c2nn3ncccc3c2-c2ccnc(Nc3ccc4c(c3)OCCO4)n2)cc1 [GW827106X],potency estimated from few doses,"CSNK1D; compound concentrations: 100 nM and 1000 nM (sheet 'Samples'), CATDS: 4.1816048723515499E-2",2430 nM
same,potency estimated from few doses,"NLK; compound concentrations: 100 nM and 1000 nM (sheet 'Samples'), CATDS: 4.4703419918465902E-2",1990 nM
Cc1ccc(CC(=O)N2CCc3cc(-c4cn(C)c5ncnc(N)c45)ccc32)cc1 [GSK2634758A],potency estimated from few doses,"NQO2; compound concentrations: 100 nM and 1000 nM (sheet 'Samples'), CATDS: 0.188092935593722",1120 nM
same,potency estimated from few doses,"PDXK; compound concentrations: 100 nM and 1000 nM (sheet 'Samples'), CATDS: 0.16794834883854801",1390 nM
COc1ccc(COc2ccc(Cc3cnc(N)nc3N)cc2OC)cc1 [GW632580X],potency estimated from few doses,MAP2K2; [1],1630 nM
Cc1ccc(NC(=O)Nc2ccccc2)cc1-c1ccc(C(=O)Nc2ccncc2)cc1 [GSK1398471A],potency estimated from few doses,"PDGFRB; compound concentrations: 100 nM and 1000 nM (sheet 'Samples'), CATDS: 0.100538994858546",1940 nM
Cl.c1ccc(-c2ccc3c(Nc4ccc5[nH]ncc5c4)ccnc3c2)nc1 [GW440137A],potency estimated from few doses,"ADCK3; compound concentrations: 100 nM and 1000 nM (sheet 'Samples'), CATDS: 9.7735008507333701E-2",1200 nM
